# Experimental data taken from PubChem BioAssay.
# Values joined by “and” are separate entries in the source; they are usually repeats but may differ in a detail not shown here. Equal values may be shown once. Results filed as inconclusive are left out. Active and inactive are the calls of the source.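 Rule for the calls, unless noted: active = normalized viability below 100% at a tested concentration; inactive = the rest.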
# What was measured:
# [1] = P. berghei load reduction in hepatocytes – cell-based, HepG2, luciferase luminescence, HepG2 viability, primary screen (AID 624349; in the data active = parasite load remaining mostly below about 12%, no sharp cut-off; inactive = mostly above about 10%;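 note: 100% = mean of DMSO negative control wells on the same plate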); conditions: P. berghei liver stage in HepG2, luciferase luminescence, concentration not given here; parasite load remaining: stronger effect = lower value; viability: measured here: HepG2 viability without parasites
# [2] = Wnt pathway potentiators raising nuclear beta-catenin – imaging, WNT3A-conditioned medium, mouse C2C12, NPC library, primary screen (AID 1117326; in the data active = nuclear beta-catenin stimulation mostly above about 4.2%, no sharp cut-off; inactive = mostly below about 10%); conditions: stronger effect = higher value
# [3] = stimulators of insulin release from INS-1E, primary screen, cell-based, 5 mM glucose, NPC library (AID 1117329;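 active = compound raises insulin release from rat beta cells at 5 mM glucose, no numeric limit stated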); conditions: rat INS-1E insulin secretion, at 10 µM, stronger effect = higher value
# [4] = growth inhibition of GSK3B-pretreated HCT116 cells – cell-based, CellTiter-Glo, 0.2 to 20 µM (AID 1117336;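 active = compounds lowering colon cancer cell viability after pretreatment blocking the GSK3B kinase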); conditions: HCT116 viability after GSK3B inhibitor, at 20 µM, stronger effect = higher value
# [5] = inhibition of endothelial tube formation, primary screen, imaging, VEGF stimulated, CD31 staining, tube area, NPC library (AID 1117340;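 active = compound that reduces growth-factor-driven endothelial tube area in a mixed cell culture, no cutoff stated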); conditions: VEGF-stimulated ADSC/ECFC co-culture, at 10 µM, stronger effect = higher value
# [6] = GLP1 release stimulators, primary, NCI-H716, NPC library (AID 1117341;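 active = compound raises GLP1 secretion from the human gut endocrine cells, with no numeric limit stated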); conditions: NCI-H716 cells, at 10 µM, stronger effect = higher value
# [7] = HCT116 colon cancer cell growth inhibition, primary screen, CellTiter-Glo luminescence, NPC library (AID 1117342;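 active = compounds that lower survival of HCT116 colon cancer cells in the luminescence readout, no numeric limit stated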); conditions: at 20 µM (top of the series)
# [8] = reduced SW480 viability measured with CellTiter-Glo, NPC library, primary (AID 1117343;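 active = compounds that lower viability of the colon cancer cells in the luminescence readout, with no numeric limit stated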); conditions: CellTiter-Glo luminescence; at 20 µM (top of the series) unless noted
# [9] = NPC library primary testing for decreased DLD-1 cell viability via CellTiter-Glo (AID 1117346;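 active = compounds that lower survival of DLD-1 colon cancer cells in the luminescence readout, no cutoff given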); conditions: DLD-1 viability, CellTiter-Glo luminescence; at 20 µM (top of the series)
# [10] = viability loss in pontine glioma line – cell-based, SU-DIPG-XVII, MIPE5.0, CellTiter-Glo, qHTS, dose response (AID 1347060; cut-off not given, nearly all actives have AC50 up to about 26 µM;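 for AC50: cells exposed to compound for 48 hours before viability readout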); conditions: CellTiter-Glo ATP luminescence
# [11] = viability loss in pontine glioma line – cell-based, SU-DIPG-XIII, MIPE4.0, CellTiter-Glo, qHTS, dose response (AID 1347061; cut-off not given, nearly all actives have AC50 up to about 37 µM;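 note: cells exposed to compound for 48 hours before readout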); conditions: CellTiter-Glo ATP luminescence
# [12] = growth inhibition of DIPG cells – cell-based, MIPE4.0 library, CellTiter-Glo luminescence, qHTS (AID 1347066; cut-off not given, nearly all actives have AC50 up to about 30 µM;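 note: cells exposed to compound for 48 hours before readout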); conditions: SU-DIPG-VI viability, CellTiter-Glo ATP luminescence
# [13] = growth inhibition of DIPG cells – cell-based, MIPE5.0 library, qHTS (AID 1347068; cut-off not given, nearly all actives have IC50 up to about 30 µM); conditions: SU-DIPG-XXV viability
# [14] = viability loss with induced miR-34 in A549 – imaging, A549 dox-inducible miR-34, nuclei and caspase counts, primary screen (AID 1347080;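 active = compounds whose cell count with miR-34 switched on is under 0.7 times the count with it off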); conditions: A549 miR-34 inducible, Hoechst nuclei count, 48 h
# [15] = MELAS cybrid and Rieske KO viability enhancers – cell-based, MELAS cybrids, Rieske KO mouse fibroblasts, CellTiter-Glo, primary screen (AID 1508586;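 active = mean z-score across replicates of 1.96 or higher in either the MELAS or the Rieske mutant cell line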;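 note: z relative to plate mean and SD of compound and empty wells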); conditions: low glucose
# [16] = drug combination growth inhibition, ovarian cancer – cell-based, oncology-focused library, rucaparib conditional, profiling panel (AID 1508598); conditions: patient-derived ovarian cancer cells, CellTiter-Glo viability, 144 h, stronger effect = lower value
# [17] = galactose survival enhancers in mitochondrial complex I cybrids – cell-based, galactose medium, ATP luminescence, primary screen (AID 1645843;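 active = z-score of at least 1.8 in each of two replicates, scored against plate mean and spread of sample wells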;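 note: positive z means more ATP and so rescue of galactose-driven cybrid death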); conditions: complex I mutant cybrid cells, 72 h, stronger effect = higher value
# [18] = molecular target: NAD(+) hydrolase SARM1 (Homo sapiens) (UniProt Q6SZW1); experiment: blocking NAD cleavage by SARM1 SAM-TIR – cell lysate, NAD-Glo luminescence (AID 1508614;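 active = compound whose remaining NAD level is above about 45 nM, limit read from the data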;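 note: higher remaining NAD means stronger inhibition of SARM1 NADase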); conditions: SAM-TIR HEK293T lysate NADase, at 1 µM, stronger effect = higher value
# Chain of NAD(+) hydrolase SARM1 (Homo sapiens) (Q6SZW1 whole entry, looked up): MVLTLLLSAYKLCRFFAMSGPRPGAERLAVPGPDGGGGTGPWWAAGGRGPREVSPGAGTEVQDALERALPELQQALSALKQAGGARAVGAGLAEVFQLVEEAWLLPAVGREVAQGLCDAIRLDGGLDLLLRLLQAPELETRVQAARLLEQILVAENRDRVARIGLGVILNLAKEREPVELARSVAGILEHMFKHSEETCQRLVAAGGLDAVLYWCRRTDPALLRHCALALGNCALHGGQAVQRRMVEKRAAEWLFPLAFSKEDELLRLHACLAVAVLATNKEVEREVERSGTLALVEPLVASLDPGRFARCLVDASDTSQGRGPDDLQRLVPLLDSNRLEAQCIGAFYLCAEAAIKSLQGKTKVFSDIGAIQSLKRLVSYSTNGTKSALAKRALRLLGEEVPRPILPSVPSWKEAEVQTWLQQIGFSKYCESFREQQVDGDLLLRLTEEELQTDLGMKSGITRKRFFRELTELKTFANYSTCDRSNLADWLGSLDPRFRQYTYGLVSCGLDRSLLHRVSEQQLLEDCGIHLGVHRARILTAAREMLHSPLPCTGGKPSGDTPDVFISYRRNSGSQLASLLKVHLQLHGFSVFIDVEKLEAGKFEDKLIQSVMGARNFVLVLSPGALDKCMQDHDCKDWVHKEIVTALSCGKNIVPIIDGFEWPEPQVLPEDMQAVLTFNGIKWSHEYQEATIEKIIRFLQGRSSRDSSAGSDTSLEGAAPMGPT
# [19] = stronger effect = lower value, cell number ratio, induced over uninduced
# [20] = measured here: relative caspase fold change +Dox/-Dox
# [21] = measured here: total cells with miR-34 induction, stronger effect = lower value
# [22] = measured here: total cells without miR-34 induction
# [23] = MELAS cybrid survival, CellTiter-Glo 48 h, stronger effect = higher value
# [24] = Rieske KO mouse fibroblast survival, CellTiter-Glo 72 h
compound,measurement,setting,value
Clc1ccc(Nc2nnc(Cc3ccncc3)c3ccccc23)cc1,parasite load remaining,[1],24.4% (inactive)
same,viability,[1],144%
same,nuclear beta-catenin stimulation,[2]; at 10 µM,-2.6% (inactive)
same,nuclear beta-catenin stimulation,"[2]; stimulation, at 2 µM",-0.4%
same,insulin secretion stimulation,[3],9.3% (inactive)
same,viability decrease,[4],76.2% (active)
same,tube area decrease,[5],104% (active)
same,GLP1 secretion stimulation,[6],-2.6% (inactive)
same,inhibition of viability,[7],36% (inactive)
same,viability decrease (inhibition),[8],51.3% (active)
same,viability decrease (inhibition),[9],35.7% (inactive)
same,AC50,[10],16.6 µM (active)
same,outcome,[11],inactive
same,outcome,[12],inactive
same,outcome,[13],inactive
same,fold change,[14]; [19],0.99 (inactive) and 0.927 (inactive)
same,fold change,[14]; [20],0.974 and 0.999
same,cell count,[14]; [21],4800 and 8110
same,cell count,[14]; [22],4850 and 8750
same,z-score,[15]; [23],-0.464 (inactive) and -0.665 (inactive) and -0.288 (inactive)
same,z-score,[15]; [24],0.486 and -0.638 and 0.713
same,viability,"[16]; at 0.000305 µM, OCI-C5x cells, with rucaparib 10 µM, 100% = cells with rucaparib alone",121% (inactive)
same,viability,"[16]; at 0.000305 µM, OCI-C5x cells, without rucaparib",86.5% (active)
same,viability,"[16]; at 0.000305 µM, OCI-P5x cells, with rucaparib 20 µM, 100% = cells with rucaparib alone",94.6% (active)
same,viability,"[16]; at 0.000305 µM, OCI-P5x cells, without rucaparib",89.3% (active)
same,viability,"[16]; at 0.00122 µM, OCI-C5x cells, with rucaparib 10 µM, 100% = cells with rucaparib alone",125% (inactive)
same,viability,"[16]; at 0.00122 µM, OCI-C5x cells, without rucaparib",97.1% (active)
same,viability,"[16]; at 0.00122 µM, OCI-P5x cells, with rucaparib 20 µM, 100% = cells with rucaparib alone",102% (inactive)
same,viability,"[16]; at 0.00122 µM, OCI-P5x cells, without rucaparib",94.6% (active)
same,viability,"[16]; at 0.00488 µM, OCI-C5x cells, with rucaparib 10 µM, 100% = cells with rucaparib alone",117% (inactive)
same,viability,"[16]; at 0.00488 µM, OCI-C5x cells, without rucaparib",98.5% (active)
same,viability,"[16]; at 0.00488 µM, OCI-P5x cells, with rucaparib 20 µM, 100% = cells with rucaparib alone",99.2% (active)
same,viability,"[16]; at 0.00488 µM, OCI-P5x cells, without rucaparib",100% (inactive)
same,viability,"[16]; at 0.0195 µM, OCI-C5x cells, with rucaparib 10 µM, 100% = cells with rucaparib alone",121% (inactive)
same,viability,"[16]; at 0.0195 µM, OCI-C5x cells, without rucaparib",99.4% (active)
same,viability,"[16]; at 0.0195 µM, OCI-P5x cells, with rucaparib 20 µM, 100% = cells with rucaparib alone",102% (inactive)
same,viability,"[16]; at 0.0195 µM, OCI-P5x cells, without rucaparib",95.6% (active)
same,viability,"[16]; at 0.0781 µM, OCI-C5x cells, with rucaparib 10 µM, 100% = cells with rucaparib alone",114% (inactive)
same,viability,"[16]; at 0.0781 µM, OCI-C5x cells, without rucaparib",98.5% (active)
same,viability,"[16]; at 0.0781 µM, OCI-P5x cells, with rucaparib 20 µM, 100% = cells with rucaparib alone",101% (inactive)
same,viability,"[16]; at 0.0781 µM, OCI-P5x cells, without rucaparib",95.5% (active)
same,viability,"[16]; at 0.313 µM, OCI-C5x cells, with rucaparib 10 µM, 100% = cells with rucaparib alone",125% (inactive)
same,viability,"[16]; at 0.313 µM, OCI-C5x cells, without rucaparib",110% (inactive)
same,viability,"[16]; at 0.313 µM, OCI-P5x cells, with rucaparib 20 µM, 100% = cells with rucaparib alone",100% (inactive)
same,viability,"[16]; at 0.313 µM, OCI-P5x cells, without rucaparib",105% (inactive)
same,viability,"[16]; at 1.25 µM, OCI-C5x cells, with rucaparib 10 µM, 100% = cells with rucaparib alone",129% (inactive)
same,viability,"[16]; at 1.25 µM, OCI-C5x cells, without rucaparib",115% (inactive)
same,viability,"[16]; at 1.25 µM, OCI-P5x cells, with rucaparib 20 µM, 100% = cells with rucaparib alone",105% (inactive)
same,viability,"[16]; at 1.25 µM, OCI-P5x cells, without rucaparib",94.9% (active)
same,viability,"[16]; at 5 µM, OCI-C5x cells, with rucaparib 10 µM, 100% = cells with rucaparib alone",128% (inactive)
same,viability,"[16]; at 5 µM, OCI-C5x cells, without rucaparib",142% (inactive)
same,viability,"[16]; at 5 µM, OCI-P5x cells, with rucaparib 20 µM, 100% = cells with rucaparib alone",95.2% (active)
same,viability,"[16]; at 5 µM, OCI-P5x cells, without rucaparib",99.5% (active)
same,z-score,[17],1.34 (inactive)
COC(c1ccccc1)(c1ccccc1)[C@H](Oc1nc(C)cc(C)n1)C(=O)O,nuclear beta-catenin stimulation,[2]; at 10 µM,-1.5% (inactive)
same,nuclear beta-catenin stimulation,"[2]; stimulation, at 2 µM",0%
same,insulin secretion stimulation,[3],4.3% (inactive)
same,viability decrease,[4],-12.3% (inactive)
same,tube area decrease,[5],10.8% (inactive)
same,GLP1 secretion stimulation,[6],-5.9% (inactive)
same,inhibition of viability,[7],6.7% (inactive)
same,viability decrease (inhibition),[8],9.7% (inactive)
same,viability decrease (inhibition),[9],-0.4% (inactive)
same,outcome,[11],inactive
same,outcome,[12],inactive
same,outcome,[13],inactive
O=c1cc(O)c(Cl)c[nH]1,nuclear beta-catenin stimulation,[2]; at 10 µM,-0.6% (inactive)
same,nuclear beta-catenin stimulation,"[2]; stimulation, at 2 µM",-0.5%
same,insulin secretion stimulation,[3],-1.9% (inactive)
same,viability decrease,[4],28% (inactive)
same,tube area decrease,[5],-18.9% (inactive)
same,GLP1 secretion stimulation,[6],-0.1% (inactive)
same,inhibition of viability,[7],27.8% (inactive)
same,viability decrease (inhibition),[8],54.6% (active)
same,viability decrease (inhibition),[9],12.9% (inactive)
same,outcome,[10],inactive
same,outcome,[11],inactive
same,outcome,[12],inactive
same,outcome,[13],inactive
same,fold change,[14]; [19],0.957 (inactive)
same,fold change,[14]; [20],1.21
same,cell count,[14]; [21],8010
same,cell count,[14]; [22],8380
same,z-score,[15]; [23],-0.106 (inactive)
same,z-score,[15]; [24],-0.13
NC(=O)c1ncn([C@@H]2O[C@H](CO)[C@@H](O)[C@H]2O)c1N,nuclear beta-catenin stimulation,[2]; at 10 µM,1.3% (inactive)
same,nuclear beta-catenin stimulation,"[2]; stimulation, at 2 µM",1.8%
same,insulin secretion stimulation,[3],-2.3% (inactive)
same,viability decrease,[4],-16.2% (inactive)
same,tube area decrease,[5],-6.4% (inactive)
same,GLP1 secretion stimulation,[6],1.9% (inactive)
same,inhibition of viability,[7],-20.6% (inactive)
same,viability decrease (inhibition),[8],-88.2% (inactive)
same,viability decrease (inhibition),[9],-22.4% (inactive)
same,outcome,[10],inactive
same,outcome,[11],inactive
same,outcome,[12],inactive
same,outcome,[13],inactive
same,remaining NAD,[18],10 nM (inactive)
